Measurements reported in PubChem BioAssay (NCATS).
Results filed as inconclusive are left out. Unmarked numbers belong to inactive results. Active and inactive are the calls of the source. The call rests on the fitted dose curve; in most records, active means well fitted curve in the direction sought with a large enough effect; inconclusive means small, poorly fitted or top-dose-only effect, or another doubt; inactive means no such curve, though single readings can be large or run the other way.

Assay: qHTS Assay for Identifying Gametocytocidal Compounds (AID 743244);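 on max response: actives lower the fluorescent signal which means gametocytes are killed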
Details: P. falciparum 3D7 stage III-V gametocytes, alamarBlue, 72 h; max response: stronger effect = lower value
Method in brief: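 Using 20,000 stage III–V 3D7 gametocytes per well, compounds were incubated 72 h under 37 °C/5% CO2. Viability was then assessed by 24 h alamarBlue reduction, measured fluorometrically at 525/598 nm.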
On the % scale 0 is the no-effect control and ±100 the full control effect; potency means the concentration at half of the fitted maximal effect.

Row | SMILES | max response | Potency
1 | C[C@@H]1CN(C2CCC(C#N)(c3ccc(F)cc3)CC2)CC[C@]1(C(=O)O)c1ccccc1 (stereo not given in full) | -3.29% | 
2 | ClC1=C(Cl)C2(Cl)C(CBr)CC1(Cl)C2(Cl)Cl (stereo not given) | -1.6% | 
3 | C#C[C@]1(O)C=C[C@H]2[C@@H]3CCC4=CC(=O)CC[C@@H]4[C@H]3CC[C@@]21CC | 2.38% | 
4 | CCC1(c2cccc(O)c2)CCCCN(C)C1 (stereo not given) | 11.4% | 
5 | CN1C(=O)[C@@H](NC(=O)c2cc3ccccc3[nH]2)N=C(c2ccccc2)c2ccccc21 | -6.73% | 
6 | O=C(O)Cc1ccccc1 | -12.8% | 
7 | COc1ccc2c(C(=O)c3ccc(Cl)cc3)c(C)n(CC(=O)O)c2c1 | 36.2% | 
8 | COc1ccc2c3c1O[C@H]1[C@@H](O)C=C[C@H]4[C@@H](C2)N(C)CC[C@@]341 | 7.49% | 
9 | CN(C)CCc1c[nH]c2ccc(O)cc12 | -10.2% | 
10 | CNC(=O)NC(O)C(Cl)(Cl)Cl (stereo not given) | 8.2% | 
11 | c1cc2c(c(N3CCNCC3)c1)OCCO2 | -8.91% | 
12 | C[N+]1(CCC(C(N)=O)(c2ccccc2)c2ccccc2)CCCCC1 | -5.02% | 
13 | CCCC[N+]1(C)[C@@H]2CC(OC(=O)[C@H](CO)c3ccccc3)C[C@H]1[C@@H]1O[C@@H]12 (stereo not given in full) | 5.95% | 
14 | COc1cccc2c1C(=O)c1c(O)c3c(c(O)c1C2=O)C[C@@](O)(C(=O)CO)C[C@@H]3O[C@H]1C[C@H](N)[C@H](O[C@@H]2CCCCO2)[C@H](C)O1 |  | 22.4 µM (active)
15 | Cc1c(Cl)c(=O)oc2cc(OP(=O)(OCCCl)OCCCl)ccc12 | 22.1% | 
